Data as given in PubChem BioAssay AID1508600 (Functional Genomics Laboratory (NCATS/FGL), 2020).
About 3,700 (7%) of roughly 53,000 sequences were called active. The full list was thinned out, with actives kept by preference. A number with no mark means an inactive call.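 Rule for the calls: active = gene knockdowns whose robust z-score for IL-1 alpha signal is at least 2 or at most -2, so actives lie on both sides; inactive = the rest.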

test: Components of the Cytosolic LPS Sensing Pathway: Gene Identification via Genome-wide siRNA Screen; conditions: RAW264.7 macrophages, IL-1a HTRF, actives lie on both sides, screened at 100 nM (by protocol), cells primed 5 h with Pam3CSK4 first;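 note: robust z of the log signal after scaling to non-targeting control siRNA wells of the plate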
Outline: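 RAW264.7; siRNA 100 nM final, RNAiMAX, 48h 37 degrees C; Pam3CSK4 5 h; LipidA + TransIT-TKO 24 h; IL-1a HTRF; CellTiter-Glo viability; robust z vs negative-control median.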

Row | Sequence | z-score
1 | GGUUGUCUGGAAUUUCCAUTT against Immp2l | 3.81 (active)
2 | GGGAUCUGGAUUUAAUUUGTT against Arf5 | 0.523
3 | GGAGAAGUCAUUGUUUUUGTT against Klhdc2 | -0.493
4 | GGACUUCUAGAGAACUUGUTT against 2900092C05Rik | -1.7
5 | GGCCCAUUACUUGUUGACUTT against Fanci | 0.378
6 | GCACUUCUUUGUGCAAAGCTT against Shfl | -0.311
7 | GGCUUGACUGCUAUUUUAGTT against Csn1s1 | 0.711
8 | GGACAAAAGACUUGAAUUUTT against Alox15 | 1.86
9 | GGCAAGUCUAAAAUACAUUTT against St6galnac4 | -0.439
10 | GCAACACAUUUGAACCACUTT against Usp15 | -1.79
11 | GGAAGAAAAAAACUUCGUUTT against Gabrg3 | 0.186
12 | GGUUAUUGAUGUGACGAUGTT against Rem2 | 1.36
13 | GCUAGGUGGGCAACUGUAUTT against Lpar3 | 2.12 (active)
14 | GGUGGAUGAUAAUGUUCUUTT against Gcnt3 | 0.911
15 | CCCUAUUAGUGGAAGCAUGTT against Zfp738 | -1.94
16 | GCUGUCUCAAUCACCCUAATT against Olfr1427 | -1.23
17 | GUGGUCUUUAUCGGCAUGATT against Slc35c1 | 0.287
18 | GGUGAAGAAAGCACUGUUUTT against Olfr980 | 0.0649
19 | GGCCUGCUUUGUUCUGAAUTT against Olfr846 | -2.53 (active)
20 | GCCUUACAACAAGCAACACTT against Esrp1 | -0.385
21 | GGGAAAAGUAUCCUCUGUUTT against Olfr877 | -0.968
22 | GGGUGUUUUUAAGUGUCCCTT against Zfp574 | 0.475

Row | Sequence | z-score
23 | GGAACUGUCACAACUGCUATT against Acat3 | 3.22 (active)
24 | CCUUUUCAAGCUAACAACATT against Gba2 | -0.0808
25 | CGGACAGAUACAAUAGCUATT against Zc3h4 | -1.53
26 | GGACAACCAGCUCAUUGUGTT against Cd82 | -1.09
27 | GCGGGCCAUGACAAUUACUTT against Slc45a1 | 0.566
28 | GGUCUCAAUAAACUUCAGGTT against Mfap4 | 0.926
29 | GGACUAAUCCCAUUUUCUUTT against Zfp422 | -0.292
30 | GGGAUCUGGAUGAGGUCAATT against Tcf7l1 | 3.02 (active)
31 | GGAUUCUGCUAGCAGUUCATT against Csn1s2a | -0.477
32 | GGCUGAGGUUCGAGUGUAUTT against Rps6ka4 | 3.51 (active)
33 | GGUCCCAUAUACCAGAUCUTT against Slc3a1 | 1.63
34 | UAAUGGCUGCUGUCUCCUGTT against Olfr441 | 0.405
35 | CCACGCUACAUGCAAUGGCTT against Itpka | 0.0149
36 | GGUCAGCGUGGAGUCAAUATT against Fam184b | -1.92
37 | CCGUGUCUUAGGUGAUCACTT against H2-DMb1 | 0.391
38 | GGUAGCAAAUCCAACAAGATT against Slamf1 | 0.226
39 | CCUCGAGUCACCAACAUCGTT against Stt3b | -2.46 (active)
40 | GGGCUUGUAUCUACCAUGGTT against Strbp | 2.18 (active)
41 | GCAUUUCUACUGGAUUGUGTT against Luc7l2 | 0.0609
42 | GGAAAUGACAAGUAUGAAGTT against Gria4 | -1.33
43 | GGUUCGACUUUCUUUGCCATT against Ola1 | -0.614
44 | GCAUGUAUAACAGACCCAUTT against Tex47 | 0.928

Row | Sequence | z-score
45 | GGGAUCAGAACAAGUAUAATT against Klc1 | 0.257
46 | GGGAGAGUAAUGUGGACAUTT against Slc37a2 | 3.86 (active)
47 | GGCGUGAAAAUAGGAGAAUTT against Extl2 | -1.77
48 | GGAAAAGCAUCAAUUGAUGTT against Abca8b | -1.02
49 | GGGCUAUCGGUUGACAAAUTT against Riok2 | 1.67
50 | CCAAUGGUCAGGAGUGUAGTT against Prpsap2 | -0.766
51 | GGGUUAAACCACAUAUCCATT against Spata9 | -1.06
52 | GGAUAAGAGACAAUGAAUUTT against Fut7 | -1.19
53 | GCCCAUGUUUUUUUUUCUGTT against Olfr648 | 0.776
54 | GCUGACCAUUUUGAUGCCCTT against Adi1 | -0.0381
55 | GGAGAUCACUAUGUUCUGATT against Ivd | 1.46
56 | GGUCCAAGUAAUGAACUCATT against Olfr155 | -1.19
57 | CGACCAUUCCUUUGAGUUATT against Atl1 | 3.09 (active)
58 | GGACAAGUCAAUUUGUUGGTT against Zfp36l1 | 0.277
59 | GCAGCUUCAAGAGAGCCAUTT against Rhbdl1 | -0.604
60 | GGAUUCUUCGCUCCAAUGATT against Pacs1 | 0.73
61 | CCCGUACAUUGAGUGCAAUTT against 6330403K07Rik | 0.414
62 | GGGACUUGAGUAGCUGACUTT against Sgta | -1.49
63 | GGUUAAAUCCCUGAUGUAUTT against Ptdss1 | -0.613
64 | GGAAAAAUAGGGUGUUUUGTT against Tdg | 1.96
65 | GCAUAACUUAAACUGCUCATT against Zfp12 | 1.91
66 | GGUACUUCUCAUGGAUAAATT against Vps45 | -0.234

Row | Sequence | z-score
67 | GCUCUCAUACACGGUGGAATT against Ros1 | -0.272
68 | CCUGGCUAUUGGUGAGUGATT against Slc30a3 | 1.9
69 | GGCAUUGCAUUCUCACAUGTT against Gabarapl1 | 0.319
70 | CCUAGGUUUGAAGACUCCCTT against Asphd2 | -2.03 (active)
71 | GGUGAAUGAGGACUCUGGGTT against Dcps | -1.07
72 | GCUCAACCCAUUCUUUGAUTT against Cep295nl | 0.407
73 | GCACGAAGAACCACACAAGTT against Sp110 | 2.37 (active)
74 | GGACAUGCUCUAUAAGAAGTT against Pabpc5 | -0.642
75 | GGAGCUAACUGUCAAUGGATT against Usp17la | 2.8 (active)
76 | GGGACAACACAUUAACUUATT against Uckl1 | 1.41
77 | GAGUGAGCAAAUACCAGUUTT against 1700001J03Rik | 2.52 (active)
78 | GCUGCGUAGAACCAUAUGCTT against Cst9 | -0.802
79 | GGCUCAUUGGACAUAUAUGTT against Casp8ap2 | -1.77
80 | GGAUGCUCACCUUCAAAUUTT against Il2 | 2.33 (active)
81 | GGGAGAAAAAGGCAUUUUUTT against Them5 | 0.46
82 | GGUAGUUAACACAAAAUUGTT against 4932438H23Rik | 0.334
83 | GGUGACCUACAAGAUUUGUTT against Csdc2 | -0.801
84 | GGCUGGAUGUCAGAUUGCATT against Olfr1389 | -1.38
85 | GAUACAGAAUGUCUCAUCCTT against Olfr1128 | 0.307
86 | GGCCGUUAUUAAAUUCAUATT against Twsg1 | -0.609
87 | GGAGAAAUAACUGAAAUUCTT against Klhl13 | -0.816
88 | GGAUUUGAACUCAGAUGUUTT against A430057M04Rik | 2.15 (active)

Row | Sequence | z-score
89 | UUAUGCUGACCUCUAUCUUTT against Akr1c19 | 2.33 (active)
90 | GCAGUUCCCAUAGUUUUCUTT against Il1r2 | 6.07 (active)
91 | CCAUACAGAUCGCACCCUGTT against Txndc15 | -2.15 (active)
92 | CCUUAUGAGUCUUACGACUTT against Zfp326 | 1.15
93 | GGAAUAAAGAAUGGUAUACTT against Zfp280d | -0.0544
94 | GGUAUUAGAAAUCCUGAUCTT against Pias2 | -0.716
95 | GGAAAAUGGUUGGUACUUUTT against Vwc2 | 0.219
96 | GGGCUCUUGCCAGAAAACGTT against Rsph3a | -0.524
97 | GUGUCUCUGUACUUAUUAUTT against Olfr483 | 0.69
98 | GGUUGUUUGACCAACAGCUTT against Inpp5d | -1.51
99 | GGACUUGCCACCCAGGAAATT against Apba3 | -0.175
100 | GCUUGCUUAUGGCCUAUUATT against Ucma | -2.05 (active)
101 | GGAGAAUGACUACUAUACUTT against Stt3a | -0.127
102 | GGCGGAUUGAAUAAGAAGGTT against Pfn2 | -0.517
103 | CCAUUUAAGUGUGUGUUAATT against Rbmx | 0.475
104 | GCUGGAGAACCUCCCUAAATT against Mrps33 | 1.14
105 | GGCCCACAAGGCUGUUUUGTT against Zfp131 | 0.459
106 | GAGCAUCUGUGUAGAAGUGTT against Thrsp | 0.786
107 | GGAUACACACAGAGAAUAUTT against Arhgef10l | 0.161
108 | GGAAAUGCCAUCGUCAUUUTT against Gpr1 | 2.66 (active)
